Experimental data reported in PubChem BioAssay AID1259343 (VanderVen Lab, College of Veterinary Medicine, Cornell …, 2017).
About 2,900 (47%) of roughly 6,200 compounds were called active. The set was probably picked from earlier hits. The list shows a part of the results. A number with no mark means an inactive call. No stated cut-off is given here; in the data, active means inhibition above about 50%; inactive means the rest.

Assay: Mycobacterium tuberculosis growth inhibition, primary screen (AID 1259343)
Conditions: inhibition: at 10 µM, stronger effect = higher value; outcome: 10 uM

Compound | inhibition
CC1(C)CC(=O)C(Sc2ccc(Br)cc2)=C(O)C1 | 57.1% (active)
COc1ccc(Cc2nc(-c3ccc(Br)cc3)no2)cc1 | -10.8%
O=C(Cc1ccccc1Cl)NCc1cc(F)cc(F)c1 | 24%
O=C(c1ccc(-c2ccccc2)cc1)C1CCCN(C(=O)c2ccsc2)C1 (centres undefined) | 74.6% (active)
Cc1nccn1CC(O)Cn1c2ccc(Cl)cc2c2cc(Cl)ccc21 (centres undefined) | 66.4% (active)
Clc1ccc(-c2noc(CN3CCCN(c4ncccn4)CC3)n2)cc1 | 77.6% (active)
CC(C(=O)NCc1cccs1)S(=O)(=O)c1ccc(C(F)(F)F)cn1 (centres undefined) | 14.3%
CCOc1cc2c(cc1CNc1ccc(C#N)cn1)OC(C)C2 (centres undefined) | 19.6%
Nc1ccc(Cl)c(Cl)c1 | 85.7% (active)
OCC1(Cc2ccccc2F)CCCN(c2noc(-c3ccccc3)n2)C1 (centres undefined) | 17.3%
CC(=O)[C@H]1CCC2C3CCC4=CC(=O)CC[C@]4(C)C3CC[C@@]21C (some centres undefined) | 49.6%
CCOc1ccccc1-n1nnc(C(=O)Nc2ccc(C(C)=O)cc2)c1C | 70% (active)
Cc1ccc2[nH]cc(-c3cccc(OCC(N)=O)c3)c2c1 | 72.6% (active)
CN=c1scc(C)n1N=C(C)c1cccc(F)c1 | 15.2%
CC(C)(C)C1CCC(CN2CC(O)C(N3CCCC3)C2)CC1 (centres undefined) | 41.1%
O=C(Nc1cccc(-c2cccc(F)c2)c1)C1CCN(CC2CCOC2)CC1 (centres undefined) | 19.5%
O=C(Nc1ccc(F)cc1F)C1CCN(C(=O)c2cccnc2)CC1 | 85.7% (active)
COc1cccc(C(=O)Nc2cc(-c3cccs3)nn2-c2nc(C)cc(=O)[nH]2)c1OC | 100% (active)
CC(C)(C)C(=O)Nc1nc(CC23CC4CC(CC(C4)C2)C3)cs1 | 38%
COCC(C)NC(=O)c1cccc(Oc2cccc(C(F)(F)F)c2)c1 (centres undefined) | 38.2%
CCC1=NOC(c2nc3sc(C(C)(C)C)cc3c(=O)[nH]2)C1 (centres undefined) | 25.8%
O=C(CCc1ccccc1)C1CCCN(Cc2nc(-c3ccc(Cl)cc3)no2)C1 (centres undefined) | 73.2% (active)
NC(Cc1ccc(C(F)(F)F)cc1)c1csc(Nc2ncccn2)n1 (centres undefined) | 29.2%
Cc1cc(=O)[nH]c(-n2nc(C)cc2NC(=O)COc2ccc(F)cc2)n1 | 99.8% (active)
O=C(NCCOc1cc(N2CCCCC2)ncn1)Nc1ccccc1Cl | 56% (active)
COc1ccc(Cl)cc1CN(C)C(=O)Nc1ccc(F)cc1F | -16.8%

Compound | inhibition
Cc1cnc(C(=O)NC(C)c2ccccc2OC(C)C)cn1 (centres undefined) | -5.8%
CCCCCCCC1C(C#N)=C(N)SC(N)=C1C#N | 93.5% (active)
COCc1cc(C)nc(N/N=C\c2ccccc2[N+](=O)[O-])c1C#N | -18.7%
COC(=O)CN1C(c2ccc(OC)cc2)=Nc2ccc(Br)cc2C1c1ccccc1 (centres undefined) | 29.4%
C=CC[P+](N(CCC)CCC)(N(CCC)CCC)N(CCC)CCC | 80% (active)
Cc1nn(CC(C)C)c2sc(C(=O)NCC3CC3)cc12 | 3.65%
CCOc1ccc(OCCCOc2ccc(C)cc2)cc1 | -3.92%
Cc1ccc2oc(=O)n(CCCOc3ccccc3C)c2c1 | 95.8% (active)
CN1N=C(CC(=O)Nc2ccc(-n3nccc3C(F)(F)F)cc2)CC1=O | 87.8% (active)
Cc1ccc(NC(=O)C(C)OC(=O)c2cccc(C)c2C)cc1 (centres undefined) | 18.8%
S=c1[nH]nc(-c2cc(-c3cccs3)nc3ccccc23)o1 | inactive
CN(Cc1cc(-c2ccncc2)no1)Cc1ccc(C2CCCCO2)s1 (centres undefined) | 27.1%
CCOC(=O)C1(CCOc2ccccc2)CCN(Cc2nc(C(C)C)cs2)CC1 | inactive
CCOC(=O)c1nn(-c2cccc(Cl)c2)c2nc(-c3cccs3)c(C#N)c(=O)n12 | 52.1% (active)
CC(C)(C)c1ccc(OCc2ccc(C(=O)OCC#N)cc2)cc1 | -2.26%
Cc1cc(=O)[nH]c(-n2nc(C3CC3)cc2NC(=O)c2cc(Cl)ccc2Cl)n1 | -15.9%
CC(C)CCn1c(N2CCCCC2)nc2c1c(=O)n(C)c(=O)n2C | -32.3%
CC(NC(=O)c1ccc([N+](=O)[O-])o1)C12CC3CC(CC(C3)C1)C2 (centres undefined) | 106% (active)
CC(C)(C)c1nnc(NC(=O)c2cc(C(F)(F)F)cc(C(F)(F)F)c2)s1 | 96% (active)
O=S(=O)(/C=C/c1ccccc1)NC1CCCCC1 | 17%
Fc1ccc(/C=C/c2nnc(-c3ccccc3Cl)o2)cc1 | 42.9%
COc1cc(C=Cc2ccc3ccccc3n2)cc(Br)c1O | 73.5% (active)
Cc1cccc(-c2ccc(NC(=O)C3CCN(C(=O)CCc4cnn(C)c4)CC3)cc2)c1 | 87.8% (active)
CCSc1nnc2c(n1)OC(c1ccc(OCc3ccccc3)cc1)Nc1ccccc1-2 (centres undefined) | 83% (active)
COc1cccc(CC2(C(=O)O)CCN(c3ccc(Cl)cn3)CC2)c1 | 90.8% (active)
CC(NC(=O)c1ccccc1F)c1ccc2c(c1)OCCO2 (centres undefined) | 36.9%

Compound | inhibition
COc1cccc(NC(=O)N2CCC(Cc3ccc(F)cc3)CC2)c1 | 47.7%
Brc1ccc2cc(Oc3ncccn3)ccc2c1 | 5.33%
COC(=O)CCc1c(C)nc2c(c(-c3ccco3)nn2C2CCS(=O)(=O)C2)c1C (centres undefined) | 24.9%
Cc1ccc(NS(=O)(=O)c2cc(Cl)cc(Cl)c2)cc1 | 88.4% (active)
C=CC(=O)Nc1cccc(Sc2nc(Nc3ccc(N4CCN(C)CC4)cc3)ncc2Cl)c1 | 33.2%
Cc1ccc(OCc2cc(C(=O)N3CCCC3c3nc4ccccc4s3)no2)cn1 (centres undefined) | 81.4% (active)
COc1cccc(Oc2ncc(C(N)=O)cc2Cl)c1 | 68.9% (active)
Cc1cc(N2CCCC2)ccc1NC(=O)CCl | 1.87%
CCOc1ccc(N2C(=O)CSC2c2ccccc2N)cc1 (centres undefined) | 90.3% (active)
Nc1nnc(SCC2CC2)s1 | 86.5% (active)
CCc1[nH]n(-c2ccc(Cl)c(Cl)c2)c(=O)c1C1=C(N(C)C2CCCCC2)C(=O)N(c2ccccc2F)C1=O | 65.4% (active)
CCC1CCc2sc(C(=O)N=c3sccn3C)cc2C1 (centres undefined) | 37.3%
COC(=O)C(Nc1ccc(OC)cc1)(c1cc(OC)c(O)c(OC)c1)C(F)(F)F (centres undefined) | 84% (active)
Cc1cc(NC(=O)c2ccc(Cl)cc2)n(-c2nc3c(c(=O)[nH]2)CCC3)n1 | 101% (active)
CC(C)C1(CNC(=O)c2ccc(Br)s2)CC1 | 95.1% (active)
O=C(Cc1cccc(Cl)c1)N1CCOC(COc2cccc(C(F)(F)F)c2)C1 (centres undefined) | 17.4%
CCn1c(=S)[nH]c2scc(-c3cccs3)c2c1=O | 98.8% (active)
CC(=O)NCc1ccc(C(=O)Nc2ccc(Br)c(C)c2)cc1 | 93.7% (active)
Cc1cccc(N2CCN(C(C)C(=O)Nc3cc(C)on3)CC2)c1 (centres undefined) | 85.9% (active)
Cc1cc(=O)[nH]c(-n2nc(-c3cccs3)cc2N)n1 | -45.8%
CNC(=O)Cc1noc(-c2cc3c(s2)CCCCCC3)n1 | 43.5%
C#CCN(CC=C)C(=O)c1cc(COc2cccc(C(F)(F)F)c2)on1 | 26.3%
COCCCNC(=O)c1nn(-c2ccc(F)cc2)c2ncccc12 | 42.3%
CN(Cc1cnn(-c2ccc(F)cc2)c1)Cc1nc(CC2CC2)no1 | 23%
CN1CCN(Cn2nc(-c3ccc4c(c3)OCO4)oc2=S)CC1 | 86.7% (active)
O=C(Nc1cccc(O)c1)c1nn2c(C(F)(F)F)cc(-c3ccccc3)nc2c1Cl | -37.9%

Compound | inhibition
Oc1ccc(C=Nc2ccc3oc4ccccc4c3c2)c(O)c1O | 95% (active)
Cc1nc(-c2ccc(Cl)cc2)nc(N2CCNCC2)c1Cc1ccccc1 | 97.6% (active)
CC(C(=O)O)c1ccc2c(c1)[nH]c1ccc(Cl)cc12 (centres undefined) | 86% (active)
Cc1ccc(S(=O)(=O)Nc2cc(C(C)C)no2)s1 | 43.6%
Cc1cc(NC(=O)c2csc(-c3ccc(Cl)cc3)n2)n[nH]1 | 74.4% (active)
CCc1cc(=O)[nH]c(-n2nc(C)cc2NC(=O)c2ccc(Br)o2)n1 | 101% (active)
Oc1ccc(CC2COCC(Cc3ccc(O)cc3)C2)cc1 (centres undefined) | 62.4% (active)
Cc1ccccc1OCC1CCCN(Cc2nc(Cc3ccccc3F)no2)C1 (centres undefined) | 47%
CC(C)CCNC(=O)c1c(O)nc2sccn2c1=O | 89.6% (active)
C=CCSc1nn2c(=O)c3ccccc3nc2s1 | 97.6% (active)
COc1ccccc1C=NNC(=O)c1cc(C23CC4CC(CC(C4)C2)C3)[nH]n1 | 99.6% (active)
CCC1CCc2nc(NC(=O)Cc3c(C)noc3C)sc2C1 (centres undefined) | 36.4%
S=c1[nH]nc(CSc2nc3ccccc3s2)o1 | -31.5%
CCC(=O)Nc1sc2c(c1-c1nc3ccccc3s1)CCN(CC)C2 | 60.8% (active)
Cc1cc(Br)c(NC(=O)CN(C)Cc2nc3ccccc3s2)c(Br)c1 | 84.4% (active)
O=S(=O)(Nc1ccc(F)c(F)c1F)c1ccc(Cl)c2ncccc12 | 63% (active)
Oc1ccc2[nH]c(-c3ccccc3)nc2c1CN1CCCCC1 | 13.3%
Cc1ccc(/C=C2\CNC/C(=C\c3ccc(C)cc3)C2=O)cc1 | 27.8%
Clc1cnc(NN=Cc2ccco2)c(Cl)c1 | 85.9% (active)
O=C(Nn1cnc2ccccc21)c1ccccc1SC1CCS(=O)(=O)C1 (centres undefined) | -8.68%
CN(C)CC[C@H](c1ccc(Cl)cc1)c1ccccn1 | 35.8%
Cc1cc(NC(=O)c2cc(CC(C)C)on2)no1 | 47.4%
COc1ccc(-c2csc(C(O)c3cccc(Cl)c3)n2)cn1 (centres undefined) | 40.1%
CN(Cc1ccccc1)Cc1cc(C(=O)NCc2cccc(F)c2F)no1 | 38.5%
COC(=O)c1ccc(COc2ccc(C3C4=C(Nc5nnnn53)C(C(C)(C)C)CCC4)cc2)cc1 (centres undefined) | 88.6% (active)
c1csc(-c2cnc3ccc(-c4ccncc4)nn23)c1 | 74.1% (active)
